Screening results deposited in PubChem BioAssay by several laboratories.
A selection: hits, their analogues and other compounds. The true share with any hit is near 1.2%.
NPR2 activator – GC-B (human) receptor activation. HEK293-GC-B cells, CNP EC30, cGMP TR-FRET; 0% at EC30 CNP, 100% saturating CNP. activation, % at 10 µM. 370,000 compounds, 0.11% hits. AID 1920062;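 active = activation at 10 µM reaching about 35% in either raw or pattern-adjusted values, limit read from the data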
NPR1 activator – GC-A (human) enzyme activation | P16066 | activation, % at 10 µM | 370,000 compounds, 0.14% hits | HEK293 GC-A cells, cGMP TR-FRET, EC30 ANP; 0% at EC30 ANP, 100% saturating ANP; in the data active = activation above about 40%
Target sequence (P16066 whole entry, looked up): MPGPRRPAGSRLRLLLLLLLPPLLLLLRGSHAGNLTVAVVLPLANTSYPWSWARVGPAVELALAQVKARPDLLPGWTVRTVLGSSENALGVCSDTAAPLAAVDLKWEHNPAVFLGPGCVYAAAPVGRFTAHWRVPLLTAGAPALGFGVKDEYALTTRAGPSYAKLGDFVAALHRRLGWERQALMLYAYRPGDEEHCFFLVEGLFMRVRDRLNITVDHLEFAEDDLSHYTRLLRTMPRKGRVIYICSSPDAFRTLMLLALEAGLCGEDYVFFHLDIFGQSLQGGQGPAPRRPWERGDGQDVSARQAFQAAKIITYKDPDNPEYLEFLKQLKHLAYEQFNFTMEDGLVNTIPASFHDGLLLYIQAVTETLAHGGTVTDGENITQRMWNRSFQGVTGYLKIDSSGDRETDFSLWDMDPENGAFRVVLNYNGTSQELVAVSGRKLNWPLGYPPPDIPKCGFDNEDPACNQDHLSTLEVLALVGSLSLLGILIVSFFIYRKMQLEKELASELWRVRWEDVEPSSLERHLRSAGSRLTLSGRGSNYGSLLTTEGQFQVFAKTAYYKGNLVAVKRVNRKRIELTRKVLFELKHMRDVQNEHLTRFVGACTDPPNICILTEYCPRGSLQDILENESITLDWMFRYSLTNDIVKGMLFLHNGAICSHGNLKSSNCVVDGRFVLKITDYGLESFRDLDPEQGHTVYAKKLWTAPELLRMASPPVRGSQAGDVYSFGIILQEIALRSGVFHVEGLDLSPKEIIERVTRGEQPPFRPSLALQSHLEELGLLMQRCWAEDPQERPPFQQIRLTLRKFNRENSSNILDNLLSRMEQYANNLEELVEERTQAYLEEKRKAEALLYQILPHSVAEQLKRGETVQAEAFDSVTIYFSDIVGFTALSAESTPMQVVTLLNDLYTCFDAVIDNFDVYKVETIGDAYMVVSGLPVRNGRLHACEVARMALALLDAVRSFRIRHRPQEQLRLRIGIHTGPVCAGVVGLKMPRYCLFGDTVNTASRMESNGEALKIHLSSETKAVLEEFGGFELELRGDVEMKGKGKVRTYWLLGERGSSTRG
MsrA inh – inhibits bovine methionine sulfoxide reductase A | purified bovine MsrA, absorbance read-out | inhibition, % at 15.5 µM | 360,000 compounds, 0.75% hits
MsrA act – bovine methionine sulfoxide reductase A activation; purified bovine MsrA, absorbance read-out; activation, % at 10.6 µM; 360,000 compounds, 0.3% hits; AID 602163; in the data active = activation above about 7.5%
MsrA conf – confirmation of bovine MsrA inhibitors. shares compounds with MsrA inh. purified bovine MsrA, absorbance read-out. inhibition, % at 15.5 µM. 2,300 compounds, 41% hits. AID 651822;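 note: coupled to thioredoxin reductase with NADPH and selenocystamine and DMSO as substrate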
Numbers stand for hits; – = inactive; · = no result given. Cut-off read from the data, not from the text of the source, unless noted: active = inhibition above about 4.5%; inactive = the rest.

SMILES | NPR2 activator | NPR1 activator | MsrA inh | MsrA act | MsrA conf
CC(=O)c1ccc(N2CCN(C(=O)CCCc3nc4ccccc4s3)CC2)cc1 | – | – | 5.7 | – | –
CCn1cnc2c1c(=O)n(CC(=O)OC)c(=O)n2Cc1ccccc1 | – | – | – | – | ·
COc1ccccc1NC(=O)Nc1ccc2c(c1)OCCO2 | – | – | – | – | ·
COc1cc(/C=N/Nc2nc(=O)[nH]nc2C)ccc1O | – | – | 4.7 | – | 5.4
COc1ccc(C(=O)NCc2ccc(Cl)c(Cl)c2)cc1OC | – | – | – | – | ·
O=C(N/N=C/c1ccc2c(c1)OCO2)c1ccc(NS(=O)(=O)c2cccs2)cc1 | – | – | 5.7 | – | 7.5
Cc1ccc(NC(=O)c2cc(=O)[nH]c3ccc(S(=O)(=O)N4CCOCC4)cc23)cc1 | – | – | – | – | ·
COCCn1c(SCC(N)=O)nc2c(c1=O)SC(C)C2 (configuration not stated) | – | – | 4.7 | – | –
CCOC(=O)/C(C#N)=C/Nc1ccccc1OC(F)(F)F | – | – | 11 | – | 7.1
CCOc1ccccc1NC(=S)NC(=O)C1CC1 | – | – | 7.4 | – | 7.2
O=C(/C=C/c1cccs1)Nc1ccc(S(=O)(=O)Nc2ncccn2)cc1 | – | – | 4.7 | – | –
C(=C\c1ccccc1)/C=N/Nc1nncc(-c2ccccc2)n1 | – | – | 43 | · | –
COc1cc(/C=C/C(=O)OC(C)C(=O)Nc2c(C)n(C)n(-c3ccccc3)c2=O)ccc1O (configuration not stated) | – | – | 5.9 | – | –
CC(=O)Nc1cccc(-c2cc(C(C)=O)c3n(c2=O)CCC3)c1 | – | – | · | · | ·
CN(C)/C=N/c1nc2ncc(-c3ccc(Cl)cc3)c(/N=C/N(C)C)n2n1 | – | – | 5.2 | – | –
C#CCn1c2ccccc2c2nc3ccccc3nc21 | – | – | 5.5 | – | –
Cc1cnc(C(=O)OCC(=O)Nc2cccc(C)c2C)cn1 | – | – | – | – | ·
Cc1c(NS(=O)(=O)c2cccc(C(=O)NCc3ccccc3Cl)c2)c(=O)n(-c2ccccc2)n1C | – | – | – | – | ·
O=C(NCCCc1ccccc1)OC1CC2CC1[C@H]1CCCCN1C2 (some centres not stated) | – | – | · | · | ·
Cc1ccc(/C=C/C(=O)Nc2cccc(S(=O)(=O)N3CCOCC3)c2)o1 | – | – | 5.0 | – | 4.9
CN(Cc1cccs1)c1ncnc2sccc12 | – | – | – | – | ·
O=C(O)c1cc(N/N=C/c2ccc(N3CCOCC3)cc2)ccc1Cl | – | – | 4.8 | – | 5.8
Cc1ccc(/C=C/C(=O)Nc2nccs2)o1 | – | – | 5.5 | – | 7.8
N#Cc1c2c(c(NCCN3CCOCC3)n3c1nc1ccccc13)CCCC2 | – | – | – | – | ·
Cc1cc(C)nc(NC2=NCC(=O)N2c2ccc3c(c2)OCCO3)n1 | – | – | 8.6 | – | 6.1
SMILES | NPR2 activator | NPR1 activator | MsrA inh | MsrA act | MsrA conf
CC(C)(C)OC(=O)N1CCC(N[C@@H](Cc2ccccc2)C(=O)NCC(c2ccccc2)c2ccccc2)(C(=O)NC2CCCCC2)CC1 | – | – | · | · | ·
COCCSc1nnc(-c2cccnc2)n1Cc1ccccc1 | – | – | · | · | ·
COC(=O)c1nc(-c2ccc(C)cc2)oc1N(C)C | – | – | 4.8 | – | –
O=C1N=C(N2C=CC(=C3C=CNC=C3)C=C2)/C(=C/N=NC(=O)c2ccccc2)S1 | – | – | 11 | – | 11
O=C(NCCc1ccccc1)O[C@H]1CC[C@@]23CCCN2C(=O)CCC[C@H]3C1 | – | – | · | · | ·
O=C(CSc1nc2sc3c(c2c(=O)n1-c1ccc(Cl)cc1)CCCC3)c1ccccc1Cl | – | – | · | · | ·
COCCn1c(-c2ccccc2)nc(=S)c2c1CC(C)(C)OC2 | – | – | – | – | ·
CC(=O)OCC(=O)N1CCN(C(=O)C(=O)c2cccc(C(F)(F)F)c2)CC1 | – | – | – | · | ·
CN(C)c1ccc(/C=C(/NC(=O)c2ccccc2)C(=O)N2CCCC2)cc1 | – | – | 5.4 | – | –
COCCNC(=S)N/N=C/c1ccc(N2CCOCC2)cc1 | – | – | 8.1 | – | 5.9
CCCCNC(=O)C[C@H]1C[C@@]2(C(=O)OC)C(=C[C@H](C(C)(C)C)O[C@@H]2C)N(CCc2ccc(OC)c(OC)c2)C1=O | – | – | · | · | ·
Nc1c2ccccc2nc2ccccc12 | – | – | – | – | ·
COC(=O)CC/C(C)=N\Nc1ccc([N+](=O)[O-])cc1[N+](=O)[O-] | – | – | 6.3 | – | 9.5
O=C(O)c1cccc(Cn2c(Cl)c(/C=N/NC(=O)c3ccccc3O)sc2=O)c1 | – | – | 5.0 | – | –
Cc1cccnc1N=O | – | – | – | · | ·
COc1ccccc1C1Nc2ccccc2NC2=C1C(=O)CC(C)(C)C2 (configuration not stated) | – | – | 5.4 | – | –
COc1ccc(C2Nc3ccccc3C(=O)N2Cc2ccco2)cc1COc1ccccc1C (configuration not stated) | – | – | · | · | ·
O=C(N/N=C\C=C\c1ccc2c(c1)OCO2)C1COc2cc3ccccc3cc2O1 (configuration not stated) | – | – | – | – | ·
O=C(OCc1ccccc1)[C@H](Cc1ccccc1)NC(=O)[C@@H]1CC=C[C@@H]2CCN(Cc3ccccc3)C(=O)[C@@H]21 | – | – | · | · | ·
Cc1nn(C)c(C)c1/C=C/C(=O)c1ccc(Cl)cc1Cl | – | – | 6.4 | – | –
CC(C)C(O)(c1ccccc1)C(CN1CCOCC1)c1ccccc1 (configuration not stated) | – | – | – | – | ·
Cc1cccc(NC(=O)CSc2nnc(-c3cccnc3)n2Cc2ccco2)c1C | – | – | · | · | ·
COC(=O)Cn1c2ccccc2c2nc3ccccc3nc21 | – | – | 6.7 | – | 5.3
COc1ccc(S(=O)(=O)/N=C2\C=C(Nc3ccc(O)cc3)C(=O)c3ccccc32)cc1 | – | – | 35 | – | 33
COCCNC(=O)/C(C#N)=C/c1ccc(C)o1 | – | – | 6.8 | – | –
SMILES | NPR2 activator | NPR1 activator | MsrA inh | MsrA act | MsrA conf
CCOc1ccc(/C=C2\NCCc3cc(OCC)c(OCC)cc32)cc1OCC | – | – | · | · | ·
CCc1ccc(C2NC(=S)NC3=C2C(=O)CC(C)(C)C3)cc1 (configuration not stated) | – | – | – | – | ·
Cc1ccccc1C(=O)n1ccc2ccc(-c3ccc4ccn(Cc5ccc(C#N)cc5)c4c3)cc21 | – | – | · | · | ·
O=S1(=O)c2ccc(Br)cc2OC[C@H](Cc2ccccc2)N1Cc1cn(Cc2ccc(Cl)cc2)nn1 | – | – | · | · | ·
CN1c2ccccc2C(O)=C(C(=O)Nc2ccccc2)S1(=O)=O | – | – | – | – | ·
Cc1cccc(-c2nnc(NC(=O)c3ccco3)s2)c1 | – | – | 4.8 | – | –
O=C(CCS(=O)(=O)c1ccccc1)Nc1ccc(F)cc1Cl | – | – | · | · | ·
CNc1cncc(-c2cccc(C(C)=O)c2)n1 | – | – | – | – | ·
O=[N+]([O-])c1ccc(N=NN(CCO)CCO)cc1 | – | – | 5.3 | – | –
Cc1onc(-c2ccccc2)c1C(=O)Nc1nnc(-c2ccncc2)s1 | – | – | 5.0 | – | 4.9
